This passage reports Potency and outcome results from PubChem BioAssay (Tox21).

Inconclusive results are not listed. Some structures have more than one record in an assay (separate samples or runs), and their calls can disagree. The source made the active and inactive calls. Unless noted, calls follow the shape of the dose curve; as a rule, active = well fitted curve in the direction sought with a large enough effect in the repeat runs; inconclusive = weak or mixed curves; inactive = no such curve, though single readings can be large; an effect the other way counts as inactive or inconclusive.

Test [1] is described as follows: qHTS assay to identify small molecule antagonists of the estrogen related receptor (ERR) signaling pathway from Tox21 library - cell viability counter screen (AID 1224834). Also: nearly all actives have a fitted effect of over 30% in size. Summed up: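 Fluorescence from CellTiter-Fluor gives the viability read-out, taken 30 min after reagent addition. Before that, ERR cells seeded 6 h earlier were incubated with compounds for 17.5 h at 37 C.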

Test [2] has as its target Luciferin 4-monooxygenase (Photinus pyralis) (UniProt P08659). Nature of the test: qHTS assay to identify small molecule inhibitors of firefly luciferase (AID 1224835). Also: nearly all actives have a fitted effect of over 25% in size. Also: potency is read from the fitted curve at half-maximal effect. Summed up:
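Inhibition of purified Photinus luciferase is measured by luminescence. Substrate levels (D-luciferin, ATP) sit at their KM values. Each compound is tested in a concentration series.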

Test [3] is described as follows: qHTS assay to identify small molecule agonists of the constitutive androstane receptor (CAR) signaling pathway - cell viability counter screen (AID 1224836). Also: series mostly up to about 92 µM; nearly all actives have a fitted effect of over 45% in size. In short, it runs like this: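 Compound titrations (15 concentrations) went onto HepG2-CYP2B6-hCAR cells 4 h after seeding, alongside PK11195 at a final 0.75 uM; a 23 h, 37 C/5% CO2 incubation preceded CellTiter-Fluor viability measurement.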

Test [4] in a line: qHTS assay to identify small molecule antagonists of the constitutive androstane receptor (CAR) signaling pathway - cell viability counter screen (AID 1224837). Also: series mostly up to about 92 µM; nearly all actives have a fitted effect of over 45% in size. Summed up: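 HepG2-CYP2B6-hCAR cells, 2500/well, 4 hr pre-incubation; compound titration, 15 conc.; CITCO 50 nM final; 23 hr, 37 C/5% CO2; CellTiter-Fluor, fluorescence intensity.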
Test [5] can be described thus: qHTS assay to identify small molecule antagonists of the estrogen related receptor signaling pathway with the pleiotropic PPARgamma coactivator (PGC) from Tox21 10K library - cell viability counter screen (AID 1224840; active = well fitted cell-killing curve with a large enough effect in the repeat runs, not every such curve was filed as active; also: nearly all actives have a fitted effect of over 40% in size). Summed up: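 PGC/ERR cells, 2,000/well; 6 h pre-incubation 37 C/5% CO2; cpd in DMSO via pin tool; 17.5 h 37 C; CellTiter-Fluor, 30 min; fluorescence.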

In test [6] the target is Nuclear receptor subfamily 1 group I member 3 (Homo sapiens) (UniProt Q14994). Nature of the test: qHTS assay to identify small molecule antagonists of the constitutive androstane receptor (CAR) signaling pathway (AID 1224838).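 Also: HepG2 cells stably expressing hCAR with CYP2B6 luciferase reporter stimulated by CITCO; nearly all actives have a fitted effect of over 40% in size.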 In short, it runs like this: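 HepG2-CYP2B6-hCAR cells; 4 h pre-incubation; cpd (15 conc) + CITCO 50 nM final; 24 h, 37 C/5% CO2; ONE-Glo, luminescence.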

For test [7] the target is unchanged. Nature of the test: qHTS assay to identify small molecule agonists of the constitutive androstane receptor (CAR) signaling pathway (AID 1224839).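 Also: HepG2 cells stably carrying human CAR and a CYP2B6 luciferase reporter; series mostly up to about 92 µM; nearly all actives have a fitted effect of over 15% in size.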 Summed up:
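In this screen, CAR-driven CYP2B6 promoter activity is measured by luminescence in HepG2-CYP2B6-hCAR cells after 24 h with test compounds and 0.75 uM PK11195 (final concentration).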

Test [8] is described as follows: qHTS assay to identify small molecule antagonists of the estrogen related receptor signaling pathway with the pleiotropic PPARgamma coactivator (PGC) from Tox21 10K library (AID 1224841; call rule not given here; also: series mostly up to about 92 µM; actives are mostly falling curves and most rising ones were filed inactive; nearly all actives have a fitted effect of over 50% in size). In short, it runs like this: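 PGC/ERR cell line, 2,000 cells/well; 6 h pre-incubation 37 C/5% CO2; compounds (DMSO) pinned in; 18 h, 37 C; One-Glo, 30 min RT; luminescence.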
The nature of test [9]: qHTS assay to identify small molecule agonists of the estrogen related receptor signaling pathway with the pleiotropic PPARgamma coactivator (PGC) from Tox21 10K library (AID 1224842). Also: nearly all actives have a fitted effect of over 15% in size. In short, it runs like this:
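Luminescence from One-Glo (30 min, room temperature) measured after PGC/ERR cells had 18 h at 37 C with pinned compound (23 nL in DMSO). Cells had been seeded at 2,000 per well and pre-incubated 6 h.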

A short description of test [10]: qHTS assay to identify small molecule agonists of the estrogen related receptor signaling pathway with the pleiotropic PPARgamma coactivator (PGC) (AID 1224823). In short, it runs like this:
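PGC/ERR reporter cells seeded 6 h, then exposed to compounds (23 nL in DMSO) for 18 h at 37 C. One-Glo luciferase luminescence read after 30 min at room temperature.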

Nuclear receptor subfamily 1 group I member 3 (Homo sapiens), sequence (Q14994 whole entry, looked up): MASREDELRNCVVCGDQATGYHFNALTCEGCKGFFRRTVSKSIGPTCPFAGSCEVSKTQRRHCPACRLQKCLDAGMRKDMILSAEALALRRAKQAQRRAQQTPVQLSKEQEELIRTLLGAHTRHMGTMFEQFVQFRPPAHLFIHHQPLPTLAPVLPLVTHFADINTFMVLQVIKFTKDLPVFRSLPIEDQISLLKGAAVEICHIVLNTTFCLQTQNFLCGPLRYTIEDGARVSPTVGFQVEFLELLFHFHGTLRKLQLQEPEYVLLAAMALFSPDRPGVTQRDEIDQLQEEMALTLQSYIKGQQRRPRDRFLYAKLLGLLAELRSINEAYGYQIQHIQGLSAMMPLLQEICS
Luciferin 4-monooxygenase (Photinus pyralis), sequence (P08659 whole entry, looked up): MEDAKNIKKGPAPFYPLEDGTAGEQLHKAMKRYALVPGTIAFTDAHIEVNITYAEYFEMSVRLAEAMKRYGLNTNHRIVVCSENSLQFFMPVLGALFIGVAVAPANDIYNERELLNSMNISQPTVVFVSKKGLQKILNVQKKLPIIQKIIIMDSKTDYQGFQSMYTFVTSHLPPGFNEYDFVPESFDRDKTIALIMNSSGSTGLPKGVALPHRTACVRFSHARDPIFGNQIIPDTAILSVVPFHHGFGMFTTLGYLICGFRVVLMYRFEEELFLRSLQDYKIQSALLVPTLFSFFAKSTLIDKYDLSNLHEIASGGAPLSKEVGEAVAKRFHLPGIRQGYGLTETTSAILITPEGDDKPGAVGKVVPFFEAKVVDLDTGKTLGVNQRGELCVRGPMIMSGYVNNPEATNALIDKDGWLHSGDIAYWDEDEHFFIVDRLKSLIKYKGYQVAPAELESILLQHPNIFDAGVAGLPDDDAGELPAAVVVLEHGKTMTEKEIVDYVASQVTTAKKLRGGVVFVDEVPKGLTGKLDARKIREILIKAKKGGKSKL

For `CC(O)CC(C)(C)O` (configuration not stated), the Potency result in test [1], in [2], in test [3], in test [4] and in test [5] was “inactive” throughout.
Take `CC1(C)OC[C@@H]2O[C@@]3(C(=O)O)OC(C)(C)O[C@H]3[C@@H]2O1`: the Potency entry in [1], in test [2], in test [3], in [4] and in test [5] was “inactive” throughout. In addition, in test [6], the compound was called inactive.
Regarding `CCCOC(=O)c1ccccc1`, the Potency entry in test [1], in [2], in test [3], in test [4], in [7] and in test [5] was “inactive” in each case. Besides, the Potency entry in test [8] is “inactive”. For the same compound, in [9], the outcome was inactive.
`C[C@]12CCC(=O)C=C1CC[C@@H]1[C@@H]2[C@@H](O)C[C@@]2(C)[C@H]1CC[C@]2(O)C(=O)CO`: the Potency entry in test [1], in [2], in [3], in test [4] and in [5] was “inactive” in each case.
`CCNc1ccccc1`: the Potency result in test [1], in [3], in test [4] and in test [5] was “inactive” in each case. In addition, in test [2], the Potency was 28.8 µM (active) and inactive.
As to `CC1(C)S[C@@H]2[C@H](NC(=O)COc3ccccc3)C(=O)N2[C@H]1C(=O)O`, the Potency entry in [1], in test [2], in [3], in test [4], in test [7] and in [5] was “inactive” each time. In addition, the Potency result in [8] was “inactive”. In addition, the outcome in test [9] was inactive.
For `CN(C)CCOC(=O)COc1ccc(Cl)cc1`, the compound was called inactive in test [10] and in [9]. Further, the Potency result in test [1], in test [3], in test [4], in [5] and in [8] was “inactive” in each case.
For the compound `CC(C)=CCl`, the Potency entry in test [1], in test [2], in test [3], in test [4] and in [5] was “inactive” each time. The compound was classed as inactive in test [6].
Regarding `c1ccc2c(c1)Cc1ccccc1-2`, the Potency entry in test [1], in [2], in test [3], in [4] and in test [5] was “inactive” each time.
With `CC1(C)NC(=O)NC1=O`, the Potency entry in [1], in [2], in test [3], in test [4], in [7] and in [5] was “inactive” each time. For the same compound, the Potency entry in [8] is “inactive”. Moreover, the compound was classed as inactive in test [6] and in test [9].
On to `O=c1[nH]cnc2[nH]ncc12`, for which the Potency result in test [1], in [2], in [3], in [4] and in test [5] was “inactive” each time. Moreover, the outcome in test [6] was inactive.
`Cc1ccc(S(=O)(=O)N=C=O)cc1`: the Potency entry in test [1], in test [2], in test [3], in test [4], in [5] and in test [8] was “inactive” each time. The result in test [9] was inactive.
`CC(=O)OCc1ccco1`: the Potency result in test [1], in [3], in [4], in test [7], in test [5] and in test [8] was “inactive” in each case. Besides, the call in [9] was inactive.
Take `CCCCCCCCCCCCCCCCO`: the Potency result in test [1], in test [3], in test [4] and in test [5] was “inactive” in each case. The compound was classed as inactive in test [6].
Regarding `CC(C)(C#N)c1cc(Cn2cncn2)cc(C(C)(C)C#N)c1`, the Potency result in [1], in test [3], in test [4], in [7], in [5] and in test [8] was “inactive” throughout. For the same compound, the result in [9] was inactive.
As to `CSc1ccc(Cl)cc1`, the Potency entry in [2], in test [3], in test [4], in [7] and in test [5] was “inactive” throughout. For the same compound, in test [6], the result was inactive.
As to `O=C(OCC1CCC2OC2C1)C1CCC2OC2C1` (configuration not stated), the Potency result in [1], in test [3], in [4], in test [7] and in test [5] was “inactive” throughout. Also, the outcome in [6] was inactive.
For the compound `Brc1ccc(Br)c(Br)c1`, the Potency result in [1], in test [3], in test [4] and in test [5] was “inactive” throughout.
Consider `COCCCN`, for which the Potency entry in test [1], in test [3], in test [4] and in [5] was “inactive” in each case.
`CCCCC(C=O)CC` (configuration not stated): the Potency entry in test [1], in [3], in [4], in test [7] and in test [5] was “inactive” throughout.
As to `CCCCCCCC=O`, the Potency result in test [1], in [3], in test [4] and in test [5] was “inactive” in each case.
Consider `CCCCCCCCCCCC(=O)OC`, for which the Potency entry in [1], in test [3], in test [4] and in [5] was “inactive” throughout.
Regarding `OCc1ccccc1`, the Potency entry in [1], in test [3], in test [4], in test [7], in [5] and in [8] was “inactive” each time. The compound was called inactive in test [9].
Consider `C=CCCCCCCCCC(=O)O`, for which the Potency result in [1], in [3], in test [4] and in test [5] was “inactive” throughout.
In the case of `CC(=O)CCC=C(C)C`, the Potency result in test [1], in [2], in test [3], in [4], in test [5] and in test [8] was “inactive” in each case. Besides, the compound was classed as inactive in [9].
For the compound `O=[N+]([O-])c1ccc2nc[nH]c2c1`, the Potency result in test [1], in test [3], in [4] and in test [5] was “inactive” throughout.
For the compound `CCO[Si](CCCN)(OCC)OCC`, the Potency entry in test [1], in [3], in [4], in test [5] and in test [8] was “inactive” in each case. Moreover, the compound was called inactive in test [9].
